Data reported in the supplement of paper PMC6555819.

Tests used:
Assay in all cases: PBM binding z-score (relative to random genomic background probes); higher = stronger binding; sequences stand for … in GC…GCGATTGACAGCGTAGAATGAAGG
[1] = system: FXR:RXRa (NR concentration 270 nM, RXRa partner concentration 90 nM)
Procedure, shortened: (§1)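 Each nuclear receptor dimer, without ligand, was incubated for 1 h on custom Agilent 4×180K protein-binding microarrays. Binding was detected with antibodies against each partner (one per run), and scanned fluorescence was regression-normalized. The binding z-scores are referenced to random human genomic background probes.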

[2] = system: LXRa:RXRa (NR concentration 270 nM, RXRa partner concentration 90 nM)
Procedure, shortened: as §1

[3] = system: LXRa homodimer (NR concentration 270 nM)
Procedure, shortened: as §1

[4] = system: LXRb:RXRa (NR concentration 270 nM, RXRa partner concentration 90 nM)
Procedure, shortened: as §1

[5] = system: LXRb homodimer (NR concentration 270 nM)
Procedure, shortened: as §1

[6] = system: PPARa:RXRa (NR concentration 270 nM, RXRa partner concentration 90 nM)
Procedure, shortened: as §1

[7] = system: PPARg:RXRa (NR concentration 180 nM, RXRa partner concentration 90 nM)
Procedure, shortened: as §1

[8] = system: PPARg:RXRa 270nM:90nM, anti-RXR (NR concentration 270 nM, RXRa partner concentration 90 nM)
Procedure, shortened: as §1

[9] = system: PPARg:RXRa 30nM:10nM, anti-RXR (NR concentration 30 nM, RXRa partner concentration 10 nM)
Procedure, shortened: as §1

[10] = system: PPARg:RXRa 90nM:30nM, anti-RXR (NR concentration 90 nM, RXRa partner concentration 30 nM)
Procedure, shortened: as §1

[11] = system: PPARg:RXRa DBDmut IVT, anti-RXR (DBD mutation: RXRa K156A/R161A, NR concentration 270 nM, RXRa partner concentration 90 nM)
Procedure, shortened: as §1

[12] = system: PPARg:RXRa IVT, anti-PPARg (NR concentration 270 nM, RXRa partner concentration 90 nM)
Procedure, shortened: as §1

[13] = system: PPARg DBDmut:RXRa IVT, anti-PPARg (DBD mutation: PPARg1 K132A/R137A, NR concentration 270 nM, RXRa partner concentration 90 nM)
Procedure, shortened: as §1

[14] = system: PPARg DBDmut IVT, anti-PPARg (DBD mutation: PPARg1 K132A/R137A, NR concentration 270 nM)
Procedure, shortened: as §1

[15] = system: PPARg homodimer (NR concentration 180 nM)
Procedure, shortened: as §1

[16] = system: PXR:RXRa (NR concentration 270 nM, RXRa partner concentration 90 nM)
Procedure, shortened: as §1

[17] = system: PXR homodimer (NR concentration 270 nM)
Procedure, shortened: as §1

[18] = system: RARa:RXR (NR concentration 270 nM, RXRa partner concentration 90 nM)
Procedure, shortened: as §1

[19] = system: RARa homodimer (NR concentration 270 nM)
Procedure, shortened: as §1

[20] = system: RARb:RXRa (NR concentration 270 nM, RXRa partner concentration 90 nM)
Procedure, shortened: as §1

Row | Sequence | PBM binding z-score [1] | PBM binding z-score [2] | PBM binding z-score [3] | PBM binding z-score [4] | PBM binding z-score [5] | PBM binding z-score [6] | PBM binding z-score [7] | PBM binding z-score [8] | PBM binding z-score [9] | PBM binding z-score [10] | PBM binding z-score [11] | PBM binding z-score [12] | PBM binding z-score [13] | PBM binding z-score [14] | PBM binding z-score [15] | PBM binding z-score [16] | PBM binding z-score [17] | PBM binding z-score [18] | PBM binding z-score [19] | PBM binding z-score [20]
1 | AGAACGAGGGCATGCTGAGTTGATAGCAGAGTAG | 0.426 | 0.131 | -0.52 | -0.164 | -1.15 | 1.12 | 0.939 | 0.666 | 0.00172 | 0.416 | 2.87 | 1.99 | 0.0501 | -0.0747 | -0.0685 | 1.14 | 0.117 | 0.374 | -0.883 | 1.89
2 | TCTAGTTGGTCAAAGGTCACACATTCGAAATGCG | 6.04 | 5.54 | 3.96 | 5.35 | 1.75 | 6.86 | 11.5 | 9.09 | 10.8 | 10.5 | 3.49 | 6.33 | 1.17 | 1.94 | 4.05 | 5.8 | 1.55 | 6.86 | 2.63 | 5.06
3 | ATCTCTAGGTAGAGTTCAGTGAAAGATCGATAGA | 0.805 | 1.62 | 1.28 | 1.2 | 0.516 | 1.78 | 1.1 | 2.33 | 0.898 | 1.93 | 0.277 | 0.789 | 1.33 | 0.623 | 0.95 | 2.52 | 2.07 | 1.22 | 0.329 | 1.82
4 | TCTAGTAGTTGAAGGGCAACCGACGAGTCCGTTT | 0.63 | 0.618 | -0.0916 | 0.268 | -0.134 | 0.455 | -0.018 | 1.65 | 2.83 | 2.22 | 1.78 | 0.527 | 0.13 | -0.187 | 0.499 | 0.507 | 0.346 | -0.0241 | 0.58 | 1.4
5 | TGTCAAAGTTCAAAGGTAGCGTAAGTATCCACAC | 6.72 | 6.04 | 4.44 | 4.05 | 1.42 | 5.57 | 8.17 | 7.45 | 4.48 | 7.05 | 0.0975 | 4.06 | 0.876 | 0.963 | -0.119 | 5.11 | 3.16 | 4.97 | 0.73 | 5.09
6 | CGAACGAGGGCATGAGGTGATAGCAAATGCCGAT | 0.82 | 0.474 | -0.458 | 0.317 | -0.998 | 2.05 | 2.27 | 2.23 | 0.483 | 1.49 | 3.25 | 3.37 | 0.644 | -0.341 | 0.574 | 0.422 | -0.352 | 1.16 | 0.0615 | 2.26
